Data published in PubChem BioAssay (EPA / NIEHS).
Records with an inconclusive call do not appear. Calls of active or inactive are those of the source. Rule for the calls: active = hit-call score of the fitted dose curve at least 0.9, where 1 is the maximum; inconclusive = response in the unintended direction; inactive = score below 0.9.

Key:
[1] = ACEA_AR_agonist_AUC_viability: ACEA Biosciences xCELLigence Real-Time Cell Analysis on Androgen Receptor Agonism for Viability (AID 2283775);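 for AC50: viability read 80 hours after compound addition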
Procedure, shortened: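 Read-out is area under the impedance curve at 80 h post-dose in 22Rv1 cells, with DMSO as baseline and signal loss taken as reduced viability. Compounds ran in duplicate from 100 uM final.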

[2] = tested on: Thyroperoxidase (TPO), gene 54314; assay: CCTE_Simmons_AUR_rTPO: CCTE's Amplex UltraRed Assay for Thyroperoxidase (TPO) Inhibition, Simmons Lab (AID 2283662);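 for AC50: potency for loss of signal meaning inhibition of peroxidase activity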
Procedure, shortened: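 Rat thyroid microsomes (5 ug protein) with 25 uM Amplex UltraRed and 300 uM H2O2 in 200 mM phosphate buffer, 30 min at 37C in dark; fluorescence 544/590 nm. Eight concentrations, 5 nM–87.5 uM final, 0.5% DMSO, triplicate biological replicates.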

[3] = target: Luciferin 4-monooxygenase (Photinus pyralis) (UniProt P08659); assay: CCTE_Simmons_QuantiLum_inhib_2: CCTE's Firefly Luciferase Inhibition Assay, Simmons Lab (AID 2283767)
Chain of Luciferin 4-monooxygenase (Photinus pyralis) (P08659 whole entry, looked up): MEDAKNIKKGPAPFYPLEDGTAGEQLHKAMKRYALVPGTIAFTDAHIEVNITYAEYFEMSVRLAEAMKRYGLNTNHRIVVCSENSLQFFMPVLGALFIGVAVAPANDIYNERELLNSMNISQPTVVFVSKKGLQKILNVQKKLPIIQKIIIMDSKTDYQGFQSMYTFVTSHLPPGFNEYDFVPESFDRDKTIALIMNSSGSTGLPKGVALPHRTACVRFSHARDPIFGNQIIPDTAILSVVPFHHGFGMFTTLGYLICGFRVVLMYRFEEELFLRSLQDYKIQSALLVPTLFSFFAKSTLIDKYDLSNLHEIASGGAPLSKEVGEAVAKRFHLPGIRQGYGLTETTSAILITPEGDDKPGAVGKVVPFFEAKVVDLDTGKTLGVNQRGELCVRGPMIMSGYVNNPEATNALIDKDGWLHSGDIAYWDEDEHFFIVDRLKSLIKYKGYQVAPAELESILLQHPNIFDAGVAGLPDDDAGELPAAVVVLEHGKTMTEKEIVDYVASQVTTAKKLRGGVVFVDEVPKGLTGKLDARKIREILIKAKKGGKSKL
Procedure, shortened: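 Counter-screen for nonspecific enzyme inhibition: purified firefly luciferase incubated 30 min at 37C with chemicals up to 87.5 uM final, then luminescence measured after luciferin/dATP injection; activity fitted against DMSO baseline.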

[4] = STM_H9_OrnCyssISnorm_ratio: Stemina devTOX quickPredict H9 human embryonic stem cell (hESC)-based Assay for Ornithine (ORN):Cystine (CYSS) Ratio (AID 2283714)
Procedure, shortened: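 Undifferentiated H9 hESCs exposed 72 h, media and compound replaced every 24 h; final 24-h conditioned media deproteinized and analysed by UPLC-HRMS against C13 spike-ins. Value is the internal-standard-normalized ORN/CYSS ratio versus 0.1% DMSO.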

[5] = ACEA_AR_antagonist_AUC_viability: ACEA Biosciences xCELLigence Real-Time Cell Analysis on Androgen Receptor Antagonism for Viability (AID 2283776);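 note: area under impedance growth curve at 80 h after dosing as viability; hits lower the growth signal relative to DMSO meaning cytotoxicity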
Procedure, shortened: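 22Rv1 human prostate cancer cells were seeded on electrode plates, monitored overnight, then exposed to eight 1:4 dilutions from 100 uM final. Impedance-based growth kinetics at 80 h gave an AUC viability endpoint normalized to DMSO.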

[6] = CCTE_Simmons_CellTiterGLO_HEK293T: Viability Assessment in CCTE's Assays for Thyroperoxidase (TPO) Inhibition, Simmons Lab (AID 2283665);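 for AC50: cells exposed to compound for 24 h before readout; actives reduce ATP signal below DMSO vehicle meaning cytotoxicity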
Procedure, shortened: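 Cytotoxicity counter-screen: human HEK293T cells in low-serum (1% FBS) medium receive test chemical, 5 nM to 87.5 uM final, for 24 h; ATP is quantified by luciferase luminescence.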

[7] = Tanguay_ZF_120hpf_CFIN_legacy: (Legacy) Oregon State University Tanguay Lab 120 Hour Post-fertilization zebrafish Assay for Caudal Fin Malformation (AID 2283649)
Procedure, shortened: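 Dechorionated 5D wild-type zebrafish, static exposure 6–120 hpf, 28C, sealed and dark, 0.64% v/v DMSO final. Binary fin-malformation call at 120 hpf, brightfield; gain of signal vs DMSO baseline.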

[8] = Tanguay_ZF_120hpf_PIG_legacy: (Legacy) Oregon State University Tanguay Lab 120 Hour Post-fertilization zebrafish Assay for Pigmentation Malformation (AID 2283650)
Procedure, shortened: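 Dechorionated Tropical 5D wild-type embryos, one per well from 6 hpf, statically exposed at 28C in the dark until 120 hpf, 0.64% DMSO final. Pigmentation scored present/absent by brightfield microscopy; dead embryos not scored; fitted versus DMSO.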

[9] = Tanguay_ZF_120hpf_CIRC_legacy: (Legacy) Oregon State University Tanguay Lab 120 Hour Post-fertilization zebrafish Assay for Circulatory Malformation (AID 2283651)
Procedure, shortened: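 Using wild-type Tropical 5D zebrafish, we exposed dechorionated embryos from 6 to 120 hpf in embryo medium with 0.64% DMSO. Circulatory defects were scored as present or absent; 5uM trimethyltin chloride served as positive control.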

[10] = Tanguay_ZF_120hpf_SWIM_legacy: (Legacy) Oregon State University Tanguay Lab 120 Hour Post-fertilization zebrafish Assay for Swim Bladder Malformation (AID 2283654);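 note: swim bladder malformation in each larva scored yes or no under brightfield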
Procedure, shortened: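 Dechorionated wild-type Tropical 5D zebrafish embryos, one per well from 6 hpf, were statically exposed at 28C until 120 hpf in 0.64% DMSO. Swim bladder malformation scored as present/absent by brightfield microscopy; not scored in dead larvae.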

[11] = Tanguay_ZF_120hpf_TRUN_legacy: (Legacy) Oregon State University Tanguay Lab 120 Hour Post-fertilization zebrafish Assay for Truncated Body (AID 2283655)
Procedure, shortened: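 Whole-embryo zebrafish screen: dechorionated 5D embryos, static exposure 6–120 hpf, 28C, sealed foil-covered plates, 0.64% DMSO. Binary truncation call; gain of signal versus DMSO baseline.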

[12] = Tanguay_ZF_120hpf_NC_legacy: (Legacy) Oregon State University Tanguay Lab 120 Hour Post-fertilization zebrafish Assay for Notochord and Tail Malformation (AID 2283656)
Procedure, shortened: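 Dechorionated 5D zebrafish, 1/well from 6 hpf; static exposure to 120 hpf, 28C, sealed, dark; final DMSO 0.64% v/v. NC scored binary (present/absent); dead embryos not scored. Fit vs DMSO baseline, gain direction.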

[13] = Tanguay_ZF_120hpf_TR_legacy: (Legacy) Oregon State University Tanguay Lab 120 Hour Post-fertilization zebrafish Assay for Touch Response (AID 2283667)
Procedure, shortened: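 Tropical 5D wild-type zebrafish embryos statically exposed to 120 hpf at 28°C, sealed and dark-covered, 0.64% DMSO final; touch response scored as present/absent by brightfield microscopy at 120 hpf. Trimethyltin chloride 5 uM positive control; dead embryos not scored.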

[14] = Tanguay_ZF_120hpf_ActivityScore_legacy: (Legacy) Oregon State University Tanguay Lab 120 Hour Post-fertilization zebrafish Assay Score for Activity (AID 2283742)
Procedure, shortened: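 Dechorionated Tropical 5D embryos, one per well from 6 hpf, statically exposed to 120 hpf at 28 °C in 0.64% DMSO. Mortality and malformations scored binary by brightfield microscopy; activity score combines 18 endpoints, fitted positively versus DMSO.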

CCCCCCCCC
outcome [1]: inactive

c1ccc2c(c1)c1cccc3ccc4cccc2c4c31
outcome [2]: inactive
outcome [3]: inactive

CCN(CC)CCOC(=O)c1ccc(N)cc1
outcome [4]: inactive
AC50 [1]: 20.5 µM (active)
outcome [5]: inactive

CCCCCCCCCCN
outcome [1]: inactive

CC(C)(C)C(=O)c1ccccc1
outcome [1]: inactive

CCCCCC(CO)CCC (stereo not given)
outcome [1]: inactive

COc1c(Cl)c(Cl)c(Cl)c(Cl)c1Cl
outcome [1]: inactive

COc1ccc(O)cc1
AC50 [2]: 8.4 µM (active)
AC50 [6]: 34.2 µM (active)
outcome [3]: inactive
outcome [1]: inactive
outcome [5]: inactive

COc1cc(C(C)(C)C)c(O)c(C(C)(C)C)c1
AC50 [2]: 2.32 µM (active)
AC50 [6]: 26.8 µM (active)
outcome [3]: inactive
outcome [1]: inactive
outcome [5]: inactive

O=C(O)c1ccc([N+](=O)[O-])cc1
outcome [7]: inactive
outcome [8]: inactive
outcome [9]: inactive
outcome [10]: inactive
outcome [11]: inactive
outcome [12]: inactive
outcome [13]: inactive
outcome [14]: inactive
outcome [1]: inactive

CN(C)c1ccc(O)c2c1C[C@H]1C[C@H]3[C@H](N(C)C)C(=O)C(C(N)=O)=C(O)[C@@]3(O)C(=O)C1=C2O
AC50 [2]: 0.607 µM (active)
outcome [3]: inactive

CC(=O)C=CC1=C(C)CCCC1(C)C
outcome [1]: inactive

CCCCCCCCCC=O
outcome [1]: inactive

Cc1ccc(O)c(C(C)(C)C)c1
AC50 [2]: 20.6 µM (active)
AC50 [6]: 65.6 µM (active)
outcome [3]: inactive
outcome [1]: inactive
outcome [5]: inactive

CCCCCCCCCCCCCCCC(=O)OC[C@H](O)[C@H]1OC(=O)C(O)=C1O
AC50 [2]: 18.3 µM (active)
AC50 [6]: 74.2 µM (active)
outcome [3]: inactive
outcome [1]: inactive
outcome [5]: inactive

CCN(CC)c1ccc(C(=C2C=CC(=[N+](CC)CC)C=C2)c2ccc(S(=O)(=O)O)cc2S(=O)(=O)[O-])cc1
outcome [1]: inactive

Cc1ccc(S)cc1
outcome [1]: inactive

NC(=O)Nc1ccc(Cl)cc1
outcome [1]: inactive

c1ccc(CCCc2ccccn2)cc1
outcome [1]: inactive

c1ccc2[nH]ccc2c1
AC50 [2]: 1.14 µM (active)
outcome [6]: inactive
outcome [3]: inactive
outcome [1]: inactive
outcome [5]: inactive

CC(C)=CCCC(C)=CCCC(C)=CCO
outcome [2]: inactive
AC50 [6]: 95 µM (active)
outcome [3]: inactive
